Experimental data from PubChem BioAssay.
Activity calls are given as the source filed them.

What was measured:
[1] = test system: wheat germ agglutinin (Triticum aestivum), Alexa647-labelled; assay: Alexa647-WGA lectin binding to printed small molecules – biochemical, small-molecule microarray, 635/667 nm fluorescence, artefact control for SMM control-protein annotation, profiling panel (AID 1140); settings: WGA-A647 binding, 635 nm fluorescence, higher = more signal;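 note: score merges 667 nm feature emission with signal to noise over triplicate slides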
[2] = molecular target: Luciferin 4-monooxygenase (Photinus pyralis) (UniProt P08659); assay: inhibition of purified Photinus pyralis luciferase – biochemical, luminescence, purified enzyme, 2006 set, primary screen (AID 1141); settings: purified firefly luciferase, SteadyGlo luminescence, 30 min; higher = more signal, called active from +8 up or from −8 down;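 note: cell-free assay with purified firefly luciferase at 100 ng per well in PBS; test concentration not given here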
[3] = test system: Wnt5a (protein binding on small-molecule microarray); assay: small molecules binding Wnt5a protein – biophysical, small-molecule microarray, 635/667 nm fluorescence, primary screen (AID 1142); settings: 635 nm fluorescence, higher = more signal;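 note: fluorescence read at 667 nm with signal to noise per printed feature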
[4] = ATP-based viability of Huh7 replicon cells – cell-based, CellTiter-Glo luminescence, basal, 48 h, cytotoxicity control for HCV replication inhibitor project, primary screen (AID 1143); settings: higher = more signal, called active from +8 up or from −8 down;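 note: Huh7 hepatoma cells carrying a hepatitis C replication reporter with no stimulus; test concentration not given here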
[5] = basal CRE-LacZ reporter activity in PC12 – cell-based, unstimulated, primary screen (AID 1145); settings: no forskolin, luminescence, 4.5 h, higher = more signal, called active from +8 up or from −8 down
[6] = forskolin-driven CRE-LacZ activity in PC12 – cell-based, CRE-LacZ reporter, forskolin-stimulated, primary screen (AID 1146); settings: luminescence, 4.5 h, higher = more signal, called active from +8 up or from −8 down;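 note: PC12 cells with 6xCRE LacZ reporter stimulated by forskolin 10 µM; beta-galactosidase reporter signal reflecting CREB driven transcription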
[7] = molecular target: Streptavidin (Streptomyces avidinii) (UniProt P22629); assay: compounds binding control protein streptavidin – biophysical, small-molecule microarray, 635/667 nm fluorescence, artefact control for SMM compound annotation, primary screen (AID 1147); settings: higher = more signal;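 note: signal reflects streptavidin binding to arrayed compounds as a control protein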
[8] = probe aInhba binding on compound microarray – biochemical, small-molecule microarray, 635/667 nm fluorescence, primary screen (AID 1148); settings: higher = more signal;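 note: score merges 667nm spot fluorescence with signal-to-noise for antibody binding to printed compounds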
Torsin-1A (Homo sapiens) [9] = molecular target: Torsin-1A (Homo sapiens) (UniProt O14656); assay: TOR1A wild-type binding on microarray – cell lysate, small-molecule microarray, lysate, 635/667 nm, primary screen (AID 1149); settings: COS7 hTOR1A-WT lysate, 635 nm fluorescence, higher = more signal
Torsin-1A (Homo sapiens) [10] = molecular target: Torsin-1A (Homo sapiens) (UniProt O14656); assay: torsin A mutant lysate binding on microarrays – cell lysate, small-molecule microarray, COS7 lysate, 635/667 nm fluorescence, primary screen (AID 1150); settings: COS7 hTOR1A mutant lysate, 635 nm fluorescence, higher = more signal;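 note: score pools 667 nm emission and signal to noise measuring lysate protein binding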
[11] = test system: Sonic hedgehog protein (Shh); assay: Sonic hedgehog microarray binding compounds – biochemical, small-molecule microarray, 635/667 nm fluorescence, primary screen (AID 1151); settings: 635 nm fluorescence, higher = more signal;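 note: Shh protein binding to compounds spotted on small-molecule microarray slides; score combines spot fluorescence intensity with signal-to-noise across triplicate slides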
[12] = optical density shifts of acrAB sulA E. coli – strain DRC41, OD650, 48 h, E. coli filamentation inducer project, primary screen (AID 1152); settings: higher = more signal, called active from +8 up or from −8 down;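 note: E. coli MC1000 strain DRC41 lacking acrAB efflux pump and sulA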
[13] = probe aLefty1 binding on compound microarray – biochemical, small-molecule microarray, 635/667 nm fluorescence, primary screen (AID 1153); settings: higher = more signal;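 note: score merges spot fluorescence with signal-to-noise ratio from the scanned slide images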
[14] = plasmodial surface anion channel blockers, osmotic lysis – cell-based, P. falciparum Indochina, OD700, 1 h, primary screen (AID 1154); settings: P. falciparum Indochina infected RBC osmotic lysis, higher = more signal, called active from +8 up or from −8 down
[15] = plasmodial surface anion channel blockers, osmotic lysis – cell-based, P. falciparum Indochina, OD700, 2 h, primary screen (AID 1155);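 note: lysis reports solute entry through the parasite surface anion channel PSAC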; settings: P. falciparum Indochina infected erythrocytes, higher = more signal, called active from +8 up or from −8 down
[16] = changes in parasitized red cell lysis, either direction – P. falciparum Indochina, OD700, 3 h, PSAC antagonist project, primary screen (AID 1156); settings: P. falciparum-infected erythrocytes, osmotic lysis, higher = more signal, called active from +8 up or from −8 down
[17] = plasmodial surface anion channel blockers, osmotic lysis – cell-based, P. falciparum Indochina, OD700, 18 h, primary screen (AID 1157); settings: P. falciparum Indochina infected erythrocytes, osmotic lysis OD700, 18 h; higher = more signal, called active from +8 up or from −8 down
[18] = S6 kinase pathway phospho-S6 level changes – cell-based, A549, cytoblot, luminescence, serum-stimulated, primary screen (AID 1158); settings: 5 h, higher = more signal;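 note: serum-stimulated A549 lung adenocarcinoma cells; signal is phosphorylated S6 detected by cytoblot immunostaining with HRP secondary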
[19] = molecular target: NADPH oxidase 2 (Homo sapiens) (UniProt P04839); assay: compounds shifting NOX2 Amplex Red fluorescence – cell-based, HEK293-NOX2, PMA-stimulated, NOX inhibitor project, primary screen (AID 1159); settings: 45 min, higher = more signal, called active from +8 up or from −8 down; note: test concentration not given here
[20] = molecular target: NADPH oxidase 4 (Homo sapiens) (UniProt Q9NPH5); assay: compounds shifting NOX4 Amplex Red fluorescence – cell-based, HEK293-NOX4, tetracycline-induced, NOX inhibitor project, primary screen (AID 1160); settings: HEK293-NOX4, Amplex Red H2O2 fluorescence, 45 min; higher = more signal, called active from +8 up or from −8 down
Sequence of NADPH oxidase 4 (Homo sapiens) (Q9NPH5 whole entry, looked up): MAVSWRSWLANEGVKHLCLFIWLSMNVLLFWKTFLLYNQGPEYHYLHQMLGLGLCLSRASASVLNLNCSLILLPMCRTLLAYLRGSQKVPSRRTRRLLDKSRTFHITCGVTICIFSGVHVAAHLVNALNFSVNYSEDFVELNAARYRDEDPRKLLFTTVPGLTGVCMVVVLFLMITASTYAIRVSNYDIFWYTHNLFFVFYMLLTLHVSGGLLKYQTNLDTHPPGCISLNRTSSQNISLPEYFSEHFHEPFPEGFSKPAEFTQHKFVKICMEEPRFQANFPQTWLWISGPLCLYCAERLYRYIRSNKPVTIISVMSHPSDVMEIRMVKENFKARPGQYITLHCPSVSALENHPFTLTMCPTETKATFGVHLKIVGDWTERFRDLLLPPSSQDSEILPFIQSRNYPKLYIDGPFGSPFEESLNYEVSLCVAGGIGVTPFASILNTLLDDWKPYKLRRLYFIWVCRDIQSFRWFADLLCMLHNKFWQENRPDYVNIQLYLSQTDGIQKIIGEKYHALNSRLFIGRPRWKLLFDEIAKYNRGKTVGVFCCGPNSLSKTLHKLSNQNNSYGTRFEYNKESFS

Sequence of Luciferin 4-monooxygenase (Photinus pyralis) (P08659 whole entry, looked up): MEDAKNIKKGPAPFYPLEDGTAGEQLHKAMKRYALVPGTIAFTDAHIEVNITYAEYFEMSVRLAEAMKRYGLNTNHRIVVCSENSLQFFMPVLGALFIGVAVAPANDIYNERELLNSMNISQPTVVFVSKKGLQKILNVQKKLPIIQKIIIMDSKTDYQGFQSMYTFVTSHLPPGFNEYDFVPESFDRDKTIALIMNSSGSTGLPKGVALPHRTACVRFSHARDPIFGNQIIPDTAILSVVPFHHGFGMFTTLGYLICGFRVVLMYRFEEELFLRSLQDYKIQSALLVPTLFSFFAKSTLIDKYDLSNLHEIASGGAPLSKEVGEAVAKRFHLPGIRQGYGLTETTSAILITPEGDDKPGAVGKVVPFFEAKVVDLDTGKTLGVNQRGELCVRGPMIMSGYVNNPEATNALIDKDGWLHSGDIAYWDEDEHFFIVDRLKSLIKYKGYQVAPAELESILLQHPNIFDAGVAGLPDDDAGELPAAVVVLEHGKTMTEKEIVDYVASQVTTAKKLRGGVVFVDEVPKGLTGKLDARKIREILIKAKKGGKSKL
Sequence of NADPH oxidase 2 (Homo sapiens) (P04839 whole entry, looked up): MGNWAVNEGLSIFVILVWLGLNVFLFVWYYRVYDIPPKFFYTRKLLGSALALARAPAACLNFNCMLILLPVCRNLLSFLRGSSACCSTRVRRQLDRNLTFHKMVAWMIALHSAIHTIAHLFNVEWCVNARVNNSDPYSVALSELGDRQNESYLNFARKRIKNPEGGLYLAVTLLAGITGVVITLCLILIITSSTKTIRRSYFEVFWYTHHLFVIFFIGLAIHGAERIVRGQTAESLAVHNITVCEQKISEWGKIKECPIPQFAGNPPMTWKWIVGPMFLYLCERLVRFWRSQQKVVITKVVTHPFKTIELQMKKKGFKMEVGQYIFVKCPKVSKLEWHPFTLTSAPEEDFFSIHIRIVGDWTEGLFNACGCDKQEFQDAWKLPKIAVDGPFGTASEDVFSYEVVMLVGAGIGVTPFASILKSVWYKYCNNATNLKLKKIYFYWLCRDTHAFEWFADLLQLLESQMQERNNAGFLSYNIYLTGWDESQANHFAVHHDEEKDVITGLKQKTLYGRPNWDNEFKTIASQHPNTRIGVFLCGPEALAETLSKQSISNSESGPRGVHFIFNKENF
Sequence of Torsin-1A (Homo sapiens) (O14656 whole entry, looked up): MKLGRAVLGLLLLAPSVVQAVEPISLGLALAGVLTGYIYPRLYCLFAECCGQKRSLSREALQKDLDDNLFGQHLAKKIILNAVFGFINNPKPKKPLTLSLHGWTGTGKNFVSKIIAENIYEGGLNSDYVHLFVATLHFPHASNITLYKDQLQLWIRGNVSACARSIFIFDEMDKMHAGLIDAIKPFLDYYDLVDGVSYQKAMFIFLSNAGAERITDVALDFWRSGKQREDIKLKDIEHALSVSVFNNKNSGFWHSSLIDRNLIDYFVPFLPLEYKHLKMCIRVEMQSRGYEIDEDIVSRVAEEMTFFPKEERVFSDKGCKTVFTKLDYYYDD
Sequence of Streptavidin (Streptomyces avidinii) (P22629 whole entry, looked up): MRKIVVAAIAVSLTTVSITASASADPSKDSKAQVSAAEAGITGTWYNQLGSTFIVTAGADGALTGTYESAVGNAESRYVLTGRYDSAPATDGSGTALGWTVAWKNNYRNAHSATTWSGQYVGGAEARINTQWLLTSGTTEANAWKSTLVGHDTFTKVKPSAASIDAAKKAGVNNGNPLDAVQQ

SMILES | composite z-score [1] | z-score [2] | composite z-score [3] | z-score [4] | z-score [5] | z-score [6] | composite z-score [7] | composite z-score [8] | composite z-score (Torsin-1A (Homo sapiens) [9]) | composite z-score (Torsin-1A (Homo sapiens) [10]) | composite z-score [11] | z-score [12] | composite z-score [13] | z-score [14] | z-score [15] | z-score [16] | z-score [17] | z-score [18] | z-score [19] | z-score [20]
CCCNC(=O)[C@@]1(Sc2ccc(C)cc2)CC(=O)N(Cc2cc(C(F)(F)F)cc(C(F)(F)F)c2)[C@@H]1c1ccc(CO)cc1I | -0.405 | -0.839 (inactive) | 0.0758 | -3.48 (inactive) | 0.0279 (inactive) | -1.35 (inactive) | -0.179 | 0.172 | -0.365 | 0.0283 | 0.158 | 3.98 (inactive) | 0.114 | 2.98 (inactive) | 0.438 (inactive) | -0.436 (inactive) | -0.191 (inactive) | 4.1 | 1.32 (inactive) | -1.29 (inactive)
C=CCNC(=O)[C@H]1[C@@H]2C(=O)O[C@@H](c3ccccc3)[C@@H](c3ccccc3)N2[C@@H](c2ccccc2OCCO)[C@]12C(=O)N(C(=O)OCCOC)c1ccc(C#CCCO)cc12 | 0.958 | -1.66 (inactive) | 0.641 | -3.68 (inactive) | 0.472 (inactive) | 3.22 (inactive) | 0.876 | 0.561 | 1.02 | 0.546 | 0.861 | 1.4 (inactive) | 1.12 | 2.84 (inactive) | 1.32 (inactive) | -0.383 (inactive) | 0.875 (inactive) | 0.0195 | 1.74 (inactive) | 1.42 (inactive)
C=CCOC(=O)[C@H]1[C@@H]2C(=O)O[C@@H](c3ccccc3)[C@@H](c3ccccc3)N2[C@@H](c2ccc(OCCOC(=O)[C@H]3C[C@H]4C(=O)N5CCC[C@H]5C(=O)N4[C@H]3c3cccc(OCCO)c3)cc2)[C@]12C(=O)Nc1ccccc12 | 0.828 | -1.23 (inactive) | 0.135 | -2.03 (inactive) | 1.22 (inactive) | -0.378 (inactive) | -0.0186 | -0.0849 | 0.292 | 1.54 | 1.18 | 1.18 (inactive) | -0.106 | 5.04 (inactive) | 1.7 (inactive) | -0.158 (inactive) | 0.741 (inactive) | -0.0338 | 2.26 (inactive) | 1.57 (inactive)
CC(C)(C)OC(=O)CC[C@]1(C(=O)NCc2ccccc2)COC(c2ccc(OCCCO)cc2)=N1 | 1.33 | -0.714 (inactive) | 0.433 | -1.47 (inactive) | 1.7 (inactive) | -1.32 (inactive) | 0.74 | -0.0308 | -0.208 | 1.11 | -0.743 | 2.02 (inactive) | 0.0738 | 18.7 (active) | 1.92 (inactive) | 1.99 (inactive) | -1.39 (inactive) | 0.719 | 0.117 (inactive) | 0.804 (inactive)
COc1ccc(/C=C/C(=O)c2cccc(OCC(=O)OC(C)(C)C)c2)cc1 | 0.248 | -2.64 (inactive) | -0.132 | -0.385 (inactive) | 0.622 (inactive) | -0.588 (inactive) | -0.152 | -0.363 | 0.349 | 0.179 | -0.139 | 1.42 (inactive) | -0.113 | 30.9 (active) | 25.8 (active) | 0.746 (inactive) | 1.41 (inactive) | 0.112 | -1.32 (inactive) | 0.197 (inactive)
COCCOC(=O)N1C(=O)[C@@]2(c3cc(C#CC4(O)CCCCCC4)ccc31)[C@H](c1ccccc1OCCO)N1[C@H](c3ccccc3)[C@H](c3ccccc3)OC(=O)[C@H]1[C@@H]2C(=O)Nc1nc2ccccc2s1 | 1.14 | -2.53 (inactive) | 0.478 | -4.73 (inactive) | 0.802 (inactive) | -1.05 (inactive) | 0.16 | -0.0468 | 1.2 | 0.663 | 1.52 | 2.49 (inactive) | -0.105 | 3.33 (inactive) | 0.299 (inactive) | 0.851 (inactive) | -0.515 (inactive) | 1.02 | 1.27 (inactive) | -0.694 (inactive)
COc1ccc([Si](C)(C)[C@@H]2[C@@H](CCn3cc([C@H](O)c4ccccc4)nn3)O[C@]3(C(=O)N(C)c4c(Br)cc(C)cc43)[C@H]2C)cc1 | 0.397 | -2.15 (inactive) | 0.17 | -6.27 (inactive) | 8.24 (active) | -1.37 (inactive) | -0.541 | 0.0659 | 0.722 | -0.0682 | 0.658 | 3.5 (inactive) | -0.279 | 26.4 (active) | 15.1 (active) | 0.547 (inactive) | 0.083 (inactive) | 2.34 | 1.04 (inactive) | 0.593 (inactive)
C=CCC(OC(C)=O)[C@@H]1[C@@H](N(Cc2ccc(-c3cccc(C(F)(F)F)c3)o2)C(=O)c2ccc(-c3ccccc3)cc2)c2cc(OCCCO)ccc2N1C(=O)Cc1ccc(OC)cc1 (stereo not given in full) | 0.15 | -0.626 (inactive) | 0.0578 | -1.84 (inactive) | 1.38 (inactive) | -0.0892 (inactive) | -0.152 | -0.273 | -0.267 | 0.0992 | 0.214 | 1.73 (inactive) | -0.0501 | 0.963 (inactive) | 0.485 (inactive) | 0.218 (inactive) | -0.0843 (inactive) | 0.509 | 0.964 (inactive) | 1.06 (inactive)
